Laboratory results taken from PubChem BioAssay (EPA / NIEHS).
“And” between values parts separate entries of the source, which are not always exact repeats. Identical values can stand only once. More than one record can exist for a structure, and the calls need not agree. The source made the active and inactive calls. Rule for the calls: active = hit-call score of the fitted dose curve at least 0.9, where 1 is the maximum; inactive = score below 0.9.

Key:
[1] = BSK_hDFCGF_SRB: Viability Assessment in the BioMAP Diversity Plus: hDFCGF Assay (AID 2283061); conditions: primary human foreskin fibroblasts;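 note: cells exposed to compound for 24 h before the read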
Method in brief: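 SRB-based viability read on primary human skin fibroblasts at 24 h: TCA fixation, 0.1% dye, 560 nm. Gain or loss of signal is fitted against the DMSO negative control.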

[2] = read-out: TIMP metallopeptidase inhibitor 1 (TIMP1), TIMP1 (gene 7076); test: BSK_hDFCGF_TIMP1: BioMAP Diversity Plus: hDFCGF Assay for TIMP metallopeptidase inhibitor 1 (TIMP1) Biomarker Activity (AID 2283062); conditions: primary human foreskin fibroblasts; actives raise or lower the signal
Method in brief: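 Bidirectional curve fitting against DMSO baseline yielded this endpoint, based on ELISA detection of TIMP-1 in primary human foreskin fibroblasts exposed to compound for 24 h.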

[3] = read-out: Monokine induced gamma interferon (MIG), CXCL9 (gene 4283); test: BSK_hDFCGF_MIG: BioMAP Diversity Plus: hDFCGF Assay for Monokine induced gamma interferon (MIG) Biomarker Activity (AID 2283063); conditions: primary human foreskin fibroblasts; actives raise or lower the signal
Method in brief: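 Endpoint derived by bidirectional fitting relative to DMSO; MIG quantified via ELISA in primary human foreskin fibroblasts harvested 24 h after dosing.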

[4] = read-out: Matrix Metallopeptidase 1 (MMP1), MMP1 (gene 4312); test: BSK_hDFCGF_MMP1: BioMAP Diversity Plus: hDFCGF Assay for Matrix Metallopeptidase 1 (MMP1) Biomarker Activity (AID 2283064); conditions: primary human foreskin fibroblasts; actives raise or lower the signal
Method in brief: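 Primary human foreskin fibroblasts exposed to chemicals for 24 h; MMP1 measured by ELISA. Cytotoxicity tracked by SRB staining in parallel cultures; bidirectional fit relative to DMSO.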

[5] = read-out: Vascular cell adhesion molecule 1 (VCAM1), VCAM1 (gene 7412); test: BSK_hDFCGF_VCAM1: BioMAP Diversity Plus: hDFCGF Assay for Vascular cell adhesion molecule 1 (VCAM1) Biomarker Activity (AID 2283065); conditions: primary human foreskin fibroblasts; actives raise or lower the signal;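 for AC50: VCAM-1 protein level quantified by ELISA after 24 h chemical exposure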
Method in brief: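 Measured after 24 h chemical treatment of primary human skin fibroblasts, VCAM-1 was detected by ELISA and concentration-response analysed in both directions versus DMSO vehicle.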

[6] = read-out: Plasminogen activator inhibitor-1 (PAI1), SERPINE1 (gene 5054); test: BSK_hDFCGF_PAI1: BioMAP Diversity Plus: hDFCGF Assay for Plasminogen activator inhibitor-1 (PAI1) Biomarker Activity (AID 2283066); conditions: primary human foreskin fibroblasts; actives raise or lower the signal
Method in brief: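 PAI-1 levels, determined by ELISA, served as the endpoint in human foreskin fibroblast cultures exposed to compound for 24 h, with DMSO as baseline.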

[7] = read-out: Intercellular Adhesion Molecule 1 (ICAM1), ICAM1 (gene 3383); test: BSK_KF3CT_ICAM1: BioMAP Diversity Plus: KF3CT Assay for Intercellular Adhesion Molecule 1 (ICAM1) Biomarker Activity (AID 2283067); conditions: primary human keratinocytes with fibroblasts; actives raise or lower the signal
Method in brief: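 Bidirectional curve fitting against a DMSO baseline was applied to ICAM-1 ELISA signal from primary human skin co-cultures harvested 24 h after treatment, with SRB staining of parallel wells for overt cytotoxicity.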

[8] = read-out: Interferon-gamma inducible Protein 10 (IP10), CXCL10 (gene 3627); test: BSK_KF3CT_IP10: BioMAP Diversity Plus: KF3CT Assay for Interferon-gamma inducible Protein 10 (IP10) Biomarker Activity (AID 2283068); conditions: primary human keratinocytes with fibroblasts; actives raise or lower the signal
Method in brief: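 In a primary skin co-culture of keratinocytes and fibroblasts, IP-10 is quantified by ELISA at 24 h after dosing. SRB staining of parallel wells monitors overt toxicity. Curves are fitted both directions against DMSO.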

[9] = BSK_KF3CT_SRB: Viability Assessment in the BioMAP Diversity Plus: KF3CT Assay (AID 2283069); conditions: primary human keratinocytes with fibroblasts;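 note: total protein by sulforhodamine B staining as a cytotoxicity measure; read 24 h after compound addition; fitted for both signal gain and loss against DMSO baseline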
Method in brief: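 Human keratinocyte and foreskin fibroblast co-culture exposed to chemical for 24 h. Total protein measured in parallel cultures by 0.1% sulforhodamine B staining after 10% TCA fixation, read at 560 nm; bidirectional fit relative to DMSO.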

[10] = read-out: Interleukin-1 alpha (IL1a), IL1A (gene 3552); test: BSK_KF3CT_IL1a: BioMAP Diversity Plus: KF3CT Assay for Interleukin-1 alpha (IL1a) Biomarker Activity (AID 2283070); conditions: primary human keratinocytes with fibroblasts; actives raise or lower the signal
Method in brief: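 Primary human keratinocyte plus foreskin fibroblast co-culture, dosed and measured at 24 h in 96-well plates. IL-1a level quantified by ELISA; bidirectional fit relative to DMSO.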

[11] = read-out: TIMP metallopeptidase inhibitor 2 (TIMP2), TIMP2 (gene 7077); test: BSK_KF3CT_TIMP2: BioMAP Diversity Plus: KF3CT Assay for TIMP metallopeptidase inhibitor 2 (TIMP2) Biomarker Activity (AID 2283071); conditions: primary human keratinocytes with fibroblasts; actives raise or lower the signal
Method in brief: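 Keratinocyte–fibroblast co-culture, 24 h exposure; TIMP-2 ELISA, DMSO-normalised bidirectional fit. Parallel SRB (0.1%, TCA-fixed, 560 nm) total-protein staining gauges cytotoxicity.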

[12] = read-out: Transforming growth factor beta 1 (TGFb1), TGFB1 (gene 7040); test: BSK_KF3CT_TGFb1: BioMAP Diversity Plus: KF3CT Assay for Transforming growth factor beta 1 (TGFb1) Biomarker Activity (AID 2283072); conditions: primary human keratinocytes with fibroblasts; actives raise or lower the signal
Method in brief: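 Signal changes in either direction, relative to DMSO, define activity here. TGF-b1 is read by ELISA from a human keratinocyte-fibroblast co-culture 24 h post-dose.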

[13] = read-out: C-C motif chemokine 2 (Homo sapiens) (UniProt P13500); test: BSK_KF3CT_MCP1: BioMAP Diversity Plus: KF3CT Assay for Monocyte Chemoattractant Protein 1 (MCP1/CCL2) Biomarker Activity (AID 2283073); conditions: primary human keratinocytes with fibroblasts; actives raise or lower the signal
Method in brief: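 Biomarker MCP-1 is measured by ELISA in primary human keratinocytes co-cultured with foreskin fibroblasts, 24 h after chemical treatment; DMSO serves as the negative control and activity baseline.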

[14] = read-out: Matrix Metallopeptidase 9 (MMP9), MMP9 (gene 4318); test: BSK_KF3CT_MMP9: BioMAP Diversity Plus: KF3CT Assay for Matrix Metallopeptidase 9 (MMP9) Biomarker Activity (AID 2283074); conditions: primary human keratinocytes with fibroblasts; actives raise or lower the signal;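 for AC50: MMP9 protein level quantified by ELISA in the co-culture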
Method in brief: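 Human keratinocyte and foreskin fibroblast co-culture exposed to chemicals for 24 h; MMP9 biomarker measured by ELISA, bidirectional fitting relative to DMSO; cytotoxicity tracked by SRB total protein staining in parallel cultures.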

[15] = read-out: urokinase plasminogen activator (uPA), PLAU (gene 5328); test: BSK_KF3CT_uPA: BioMAP Diversity Plus: KF3CT Assay for urokinase plasminogen activator (uPA) Biomarker Activity (AID 2283075); conditions: primary human keratinocytes with fibroblasts; actives raise or lower the signal
Method in brief: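 Primary human keratinocyte/foreskin fibroblast co-culture exposed to chemical; uPA measured by ELISA at 24 h. Bidirectional fit versus DMSO, with parallel SRB total-protein staining for cytotoxicity.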

CD40, CD40 (gene 958) = test: BSK_LPS_CD40: BioMAP Diversity Plus: LPS Assay for CD40 Biomarker Activity (AID 2283076); conditions: primary human HUVEC with PBMC; actives raise or lower the signal
Method in brief: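 Using a multiplexed primary human co-culture (umbilical vein endothelium plus PBMC), CD40 was read by ELISA 24 h after dosing, with cytotoxicity tracked by sulforhodamine B staining of parallel cultures and activity fitted bidirectionally versus DMSO.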

[16] = read-out: E-selectin (Homo sapiens) (UniProt P16581); test: BSK_LPS_Eselectin: BioMAP Diversity Plus: LPS Assay for Eselectin Biomarker Activity (AID 2283077); conditions: primary human HUVEC with PBMC; actives raise or lower the signal
Method in brief: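 Dose chemical onto LPS-driven HUVEC/PBMC co-culture; after 24 h, run ELISA for E-selectin; fit up- and down-going responses relative to DMSO control.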

[17] = read-out: Interleukin-8 (IL8), CXCL8 (gene 3576); test: BSK_LPS_IL8: BioMAP Diversity Plus: LPS Assay for Interleukin-8 (IL8) Biomarker Activity (AID 2283078); conditions: primary human HUVEC with PBMC; actives raise or lower the signal
Method in brief: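 In this LPS system, chemical-treated human umbilical vein endothelium/PBMC co-cultures were harvested at 24 h for IL-8 ELISA.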

[18] = BSK_LPS_SRB: Viability Assessment in the BioMAP Diversity Plus: LPS Assay (AID 2283079); conditions: primary human HUVEC with PBMC;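 note: total protein by sulforhodamine B absorbance as a cytotoxicity measure; measured one day after compound addition; fitted in both directions against DMSO so loss or gain of signal counts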
Method in brief: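 Cytotoxicity endpoint in human endothelial–PBMC co-culture: 24 h exposure, then SRB (0.1%) staining, 560 nm read.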

[19] = read-out: Interleukin-1 alpha (IL1a), IL1A (gene 3552); test: BSK_LPS_IL1a: BioMAP Diversity Plus: LPS Assay for Interleukin-1 alpha (IL1a) Biomarker Activity (AID 2283080); conditions: primary human HUVEC with PBMC; actives raise or lower the signal
Method in brief: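 Primary human HUVEC and PBMC co-culture stimulated with LPS is dosed and harvested at 24 h. Both increases and decreases in ELISA-measured IL-1a are scored relative to DMSO.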

Measured: AC50

E-selectin (Homo sapiens), sequence (P16581 whole entry, looked up): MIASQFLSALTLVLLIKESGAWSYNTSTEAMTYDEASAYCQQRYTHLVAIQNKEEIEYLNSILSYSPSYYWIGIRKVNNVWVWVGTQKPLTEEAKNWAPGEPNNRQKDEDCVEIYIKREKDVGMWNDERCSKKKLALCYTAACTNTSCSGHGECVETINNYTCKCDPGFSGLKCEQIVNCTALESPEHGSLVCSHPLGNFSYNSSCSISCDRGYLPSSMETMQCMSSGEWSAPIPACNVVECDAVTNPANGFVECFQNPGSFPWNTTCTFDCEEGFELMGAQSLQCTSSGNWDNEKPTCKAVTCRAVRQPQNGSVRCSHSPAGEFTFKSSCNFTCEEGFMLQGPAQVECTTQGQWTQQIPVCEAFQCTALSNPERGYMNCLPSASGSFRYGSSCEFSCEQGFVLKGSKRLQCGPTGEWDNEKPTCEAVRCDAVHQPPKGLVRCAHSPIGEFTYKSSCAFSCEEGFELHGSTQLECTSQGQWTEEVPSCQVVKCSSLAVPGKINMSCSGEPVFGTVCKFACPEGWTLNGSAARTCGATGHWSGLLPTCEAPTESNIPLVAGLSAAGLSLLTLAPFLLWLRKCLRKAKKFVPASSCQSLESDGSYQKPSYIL

CC(=O)CC(C)(C)O
inactive: all assays above

Oc1cc2ccccc2c2ccccc12
active: [1] 3.24 µM | [2] 3.41 µM | [3] 2.78 µM | [4] 2.93 µM | [5] 2.07 µM | [6] 2.4 µM | [7] 6.96 µM | [8] 7.34 µM | [10] 6 µM | [11] 7.99 µM | [12] 6.02 µM | [13] 6.26 µM | [14] 5.66 µM | [15] 7.13 µM | CD40, CD40 (gene 958) 5.93 µM | [16] 11.1 µM | [17] 12.6 µM | [18] 12.1 µM | [19] 7.63 µM
inactive: [9]

c1ccc2cc3c(ccc4ccccc43)cc2c1
inactive: all assays above

C[C@@H]1C[C@H]2[C@@H]3CCC4=CC(=O)C=C[C@]4(C)[C@@]3(F)[C@@H](O)C[C@]2(C)[C@@]1(O)C(=O)COP(=O)(O)O
inactive: [1] | [2] | [3] | [4] | [5] | [6] | [7] | [8] | [9] | [10] | [11] | [13] | [14] | [15] | CD40, CD40 (gene 958) | [16] | [17] | [18] | [19]
active: [1] 3.28 µM | [2] 2.65 µM | [4] 1.42 µM and 386 nM | [5] 8.68 µM

CC(=O)NC1(c2cccc(F)c2)CCN(CC[C@@]2(c3ccc(Cl)c(Cl)c3)CN(c3ccccc3)C(=O)CO2)CC1
active: [1] 24.5 µM | [2] 26.7 µM | [3] 31.8 µM | [4] 30.2 µM | [5] 27 µM | [6] 23.8 µM | [8] 25.3 µM | [9] 25.1 µM | [14] 25.8 µM | [15] 27 µM | [17] 4.23 µM | [18] 12.8 µM | [19] 24.9 µM
inactive: [7] | [10] | [11] | [13] | CD40, CD40 (gene 958) | [16]
